Shown are actives, neighbours in structure and some others; about 18% of the full set was active somewhere.
VP16 counter: Gal4-VP16 reporter inhibition counter-screen | Potency, µM (doses to about 53.6 µM), inactives show at the top dose activity, negative = inhibition, most hits filed as inhibitors | AID 2546 | Drosophila S2 Gal4-VP16 UAS-luciferase, luminescence, 20 h | 3.5% of 310,000 active;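 note: Gal4-VP16 expression switched on by copper sulfate through the metallothionein promoter; potency is the fitted concentration of half-maximal effect; nearly all actives have a fitted effect of over 50% in size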
RORgamma inh: ROR gamma (mouse) transcription inhibition | P51450 | Drosophila S2 Gal4-RORgamma UAS-luciferase reporter, 20 h | Potency, µM (top dose mostly 53.6 µM), for the others: top-dose activity change, negative = inhibition, hits mostly inhibitors | 5.4% of 310,000 active | AID 2551; note: potency is the fitted concentration of half-maximal effect; nearly all actives have a fitted effect of over 60% in size
Target sequence (P51450 whole entry, looked up, the tested form may be a part): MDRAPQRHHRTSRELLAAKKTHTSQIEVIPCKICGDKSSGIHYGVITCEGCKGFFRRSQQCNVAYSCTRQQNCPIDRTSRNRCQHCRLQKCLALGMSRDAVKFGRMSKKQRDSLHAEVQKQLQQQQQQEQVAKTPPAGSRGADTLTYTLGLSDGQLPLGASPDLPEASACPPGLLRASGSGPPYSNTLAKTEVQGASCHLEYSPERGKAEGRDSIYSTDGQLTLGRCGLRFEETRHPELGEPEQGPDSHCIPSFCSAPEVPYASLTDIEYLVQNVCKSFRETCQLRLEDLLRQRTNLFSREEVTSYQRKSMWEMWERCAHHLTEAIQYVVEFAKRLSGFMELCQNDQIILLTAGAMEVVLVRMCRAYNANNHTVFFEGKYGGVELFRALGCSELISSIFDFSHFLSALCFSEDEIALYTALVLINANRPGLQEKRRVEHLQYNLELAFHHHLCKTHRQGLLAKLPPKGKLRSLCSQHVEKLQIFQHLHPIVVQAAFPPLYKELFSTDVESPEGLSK
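A Gal4/UAS one-hybrid system in insect cells: metallothionein-promoter Gal4–ROR gamma fusion plus Photinus luciferase reporter. Copper sulfate 700 uM final, 20 hr ambient incubation, luminescent detection after 10 min with reagent.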
TDP1 cell CPT: DT40-hTDP1 cell growth loss with CPT. chicken DT40 Tdp1-/-;hTDP1 cells + 20 nM CPT, ATP luminescence, 48 h. Potency, µM (highest dose often 46.2 µM), without a hit: at the top dose activity change, negative = growth inhibition, actives largely listed as inhibitors. 12% of 420,000 active. AID 686979; note: potency is the fitted concentration of half-maximal effect; nearly all actives have a fitted effect of over 55% in size
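Cell growth measured by CellTiter-Glo luminescence after a minimum 48 h, 37 C compound exposure with 20 nM CPT in Tdp1-knockout DT40 cells stably expressing hTDP1, seeded 400/well; qHTS titration format.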
LDHA block: LDHA (human) enzyme inhibition; activity change, % (values are at about 110 or 230 µM); P00338; 0.15% of 480,000 active; purified LDHA, NADH/diaphorase-resazurin fluorescence; stronger effect = lower value; in the data active = activity change below about -30%; inconclusive = mostly about -25% to -30%;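 note: plate controls were DMSO wells for no effect and wells without enzyme for full effect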
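Enzyme activity of human lactate dehydrogenase 5 (2 nM; 0.06 mM NADH, 0.2 mM pyruvate, 5 min, RT) is measured via a resazurin/diaphorase fluorescence readout of residual NADH.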
IL1B secr inh: inhibitors of inflammasome signaling (IL-1 beta secretion); THP-1 LPS/ATP IL-1B secretion, AlphaLISA, 16 h; stronger effect = lower value; activity change, % at 57.5 µM; 4.7% of 360,000 active; AID 743279; in the data active = activity change below about -50%; inconclusive = mostly about -30% to -49%
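THP-1 cells pretreated 1 hr with compounds (up to 57.5 uM final), then stimulated with LPS (250 ng/mL final) plus ATP (1.25 mM final); secreted IL-1B measured by AlphaLISA after 16 hr, decreased signal indicating inhibition.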
TDP1 cell noCPT: qHTS for Inhibitors of human tyrosyl-DNA phosphodiesterase 1 (TDP1): qHTS in cells in absence of CPT. DT40 Tdp1-/- hTDP1 cells, no CPT, ATP luminescence, 48 h. Potency, µM (top dose mostly 46.2 µM), inactives show top-dose activity change, negative = growth inhibition, hits mostly inhibitors. 15% of 420,000 active. AID 686978, 2013; note: potency is the fitted concentration of half-maximal effect; nearly all actives have a fitted effect of over 55% in size
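Growth kinetics read by CellTiter-Glo luminescence after ≥48 hr at 37 °C. Cells: DT40 Tdp1-/- stably carrying human TDP1, 400 per well, compound exposure in the absence of CPT (DMSO vehicle).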
The depositor's hits bear a star; u = inconclusive; x = not tested or not shown; [ ] = another dose, or the depositor's remark. Unless noted, calls come from the whole dose curve; as a rule, active = well fitted curve in the direction sought with a large enough effect; inconclusive = small, poorly fitted or top-dose-only effect, or another doubt; inactive = no such curve, though single readings can be large; an effect the other way counts as inactive or inconclusive. Unless noted, % is set by controls: 0 for no effect and ±100 for the full control effect.

SMILES | VP16 counter | RORgamma inh | TDP1 cell CPT | LDHA block | IL1B secr inh | TDP1 cell noCPT
Cc1cc2cc(NC(=O)c3ccc(C)c(C)c3)ccc2[nH]1 | x | x | x | 11.9 | x | x
CC(C)CC(=O)NC(=S)Nc1ccc(N2CCOCC2)c(Cl)c1 | u | 7.94µM* | -19.1% | -1.8 | 7.9 | u
COc1cccc(CN(C)C(=O)c2cc(-c3ccc(F)cc3)nc3ccccc23)c1 | 5.6% | -3.2% | 20.6µM* | 0.8 | -28.6 | 20.6µM*
CC(=O)NCCNc1nc(NC(C)C)nc2cc(-c3ccccc3)sc12 | x | x | 23.1µM* | -3.6 | x | u
Cc1cc2oc(=O)cc(CN3CCN(C/C=C/c4ccccc4)CC3)c2cc1O | 35.5µM* | u | x | 5.8 | x | x
N=c1n(CCN2CCCC2)c2ccccc2n1CC(O)c1ccco1 (stereo not drawn) | -1.6% | 0.2% | -25.6% | -12.0 | -25.8 | -12.6%
CC(C)(C)C1=CC(=Nc2ccccc2N)C=C(C(C)(C)C)C1=O | 4.8% | -11.1% | u | 13.7 | -113.1* | u
Cc1nnsc1C(=O)NC1CCCc2c1cnn2-c1ccc(F)cc1F (stereo not drawn) | 7.08µM* | u | 6.51µM* | 0.9 | 6.5 | 5.8µM*
CCN1CCC(NC(=O)Nc2cccc(C(F)(F)F)c2)CC1 | -1.3% | 15.4% | -1.8% | -2.9 | -14.7 | -0.5%
CCOC(=O)N1CCN(C(=O)CSc2nnc(-c3cc(OC)cc(OC)c3)o2)CC1 | 4.7% | -20.9% | -7.0% | 0.0 | -8.3 | u
NC(=O)COc1ccc(/C=C2\C(=O)ON=C2c2ccccc2)cc1 | x | x | 16.4µM* | -57.2* | u | 14.6µM*
O=c1c2cc(Br)ccc2ncn1Cc1ncc(-c2ccccc2)o1 | x | x | x | 0.6 | x | x
COc1ccc(N2CCN(c3cc(C)c4cccc(C)c4n3)CC2)cc1 | 1.3% | 1.4% | u | -8.4 | 5.1 | -25.4%
NS(=O)(=O)c1ccc(NC(=O)CN(Cc2ccc3c(c2)OCO3)C2CCCC2)cc1 | x | x | x | -2.5 | x | x
Cc1ccc(S(=O)(=O)N2CCC(C(=O)Nc3ccc(C(C)C)cc3)CC2)cc1 | x | x | 23.1µM* | -6.6 | -3.7 | 14.6µM*
c1ccc(C2=NNC(=NC3CC3)SC2)cc1 | 12.6µM* | 14.1µM* | u | -15.8 | -12.6 | 18.4µM*
O=[N+]([O-])c1ccccc1S(=O)(=O)NCCC1=CCCCC1 | 19.0% | u | 18.4µM* | -5.6 | -26.1 | 20.6µM*
Cn1c(=O)c2c(ncn2CCC(=O)Nc2ccc(Br)cc2)n(C)c1=O | x | x | x | 0.1 | x | x
Cc1ccc(C2N(c3ccc(Cl)cc3)C(=O)N3CCCN23)cc1 (stereo not drawn) | -1.5% | 19.6% | u | 1.2 | -14.9 | 14.6µM*
CC(=O)NC(C(=O)O)=C(Cl)Cl | x | x | x | 7.2 | x | x
Cc1ccc(CNC(=O)c2cccc3c2C(=O)c2ccc(N4CCOCC4)cc2S3(=O)=O)cc1 | x | x | u | -0.5 | -2.4 | u
COc1ccc(-c2cnc(C)o2)cc1S(=O)(=O)Nc1cccc(Br)c1 | x | x | x | 4.9 | x | x
Cc1cc(SCc2cccc(F)c2)c2ccccc2n1 | x | x | x | 8.2 | x | x
Cc1ccc(-n2[nH]c(C)c(C=Nc3ccc(S(=O)(=O)Nc4nccs4)cc3)c2=O)cc1 | 10.4% | 18.6%[10 µM] | x | x | x | x
CCOc1ccc(S(=O)(=O)NCC(C)O)c2ccccc12 (stereo not drawn) | x | x | x | 15.7 | x | x
Nc1nc(=S)ss1 | x | x | 16.4µM* | -18.2 | -98.2* | 7.31µM*

Screening data: PubChem BioAssay, National Center for Advancing Translational Sciences (NCATS)
